Experimental data published in PubChem BioAssay (NCI).
Several values for one entry are separate records, joined by “and”; a condition that tells them apart may be missing. Equal entries are not always repeated. About 83,000 compounds went through this panel and 20% of them were active in at least one assay; those are over-represented in the sample as a whole.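 Compound tested at a single concentration for 48 hours in 96-well plates; a percent growth value below 10 was scored as active.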 Activity calls are given as the source filed them.

What was measured:
Experiment in all cases: NCI-60 one-dose screen, 48 h (100 = growth as untreated, 0 = no growth, -100 = all killed)
Conditions in all cases: 10 µM unless noted
DU-145 prostate = test system: DU-145 prostate
K-562 leukemia = test system: K-562 leukemia
MALME-3M melanoma = test system: MALME-3M melanoma
MDA-MB-231 breast = test system: MDA-MB-231 breast
RXF 393 renal = test system: RXF 393 renal
SF-268 CNS = test system: SF-268 CNS
SF-295 CNS = test system: SF-295 CNS
SF-539 CNS = test system: SF-539 CNS
UACC-257 melanoma = test system: UACC-257 melanoma
M14 melanoma = test system: M14 melanoma
HCT-15 colon = test system: HCT-15 colon
HT29 colon = test system: HT29 colon
SNB-75 CNS = test system: SNB-75 CNS
SNB-19 CNS = test system: SNB-19 CNS
U251 CNS = test system: U251 CNS
PC-3 prostate = test system: PC-3 prostate
SK-MEL-5 melanoma = test system: SK-MEL-5 melanoma
UACC-62 melanoma = test system: UACC-62 melanoma
LOX IMVI melanoma = test system: LOX IMVI melanoma
SK-MEL-28 melanoma = test system: SK-MEL-28 melanoma

`O=C1c2ccccc2C(=O)c2c(NCCNCCO)ccc(NCCNCCO)c21` was tested, and the growth (DU-145 prostate) was -41.7% (active) and 24.3% (inactive) and 14% (inactive), the growth (K-562 leukemia) was 135% (inactive) and 24.8% (inactive) and 7.96% (active) and the growth (MALME-3M melanoma) was -15.3% (active) and 45.8% (inactive) and 46.7% (inactive). For the same molecule, the growth (MDA-MB-231 breast) was -6.87% (active) and 11.3% (inactive) and 12.1% (inactive), the growth (RXF 393 renal) was 0.645% (active) and the growth (SF-268 CNS) was -16.6% (active) and 4.52% (active) and -6.95% (active). For the same molecule, the growth (SF-295 CNS) was -21.5% (active) and 7.17% (active), the growth (SF-539 CNS) was -17% (active) and 29.6% (inactive) and 19.9% (inactive) and the growth (UACC-257 melanoma) was 72.2% (inactive) and 89.1% (inactive) and 82.5% (inactive). The growth (M14 melanoma) was 10.7% (inactive) and 47.4% (inactive) and 33.9% (inactive), the growth (HCT-15 colon) was 70.2% (inactive) and 75.4% (inactive) and 72.6% (inactive) and the growth (HT29 colon) was 2.99% (active) and 16.2% (inactive) and 14.9% (inactive). The growth (SNB-75 CNS) was -26.9% (active) and -4.55% (active) and -6.89% (active), the growth (SNB-19 CNS) was -11% (active) and 14.5% (inactive) and 7.49% (active) and the growth (U251 CNS) was -4.94% (active) and 5.29% (active). The growth (PC-3 prostate) was -58.4% (active) and 36.2% (inactive) and 20.3% (inactive), the growth (SK-MEL-5 melanoma) was -50.5% (active) and 7.59% (active) and 3.46% (active) and the growth (UACC-62 melanoma) was -73.4% (active) and 10.3% (inactive) and 6.9% (active). For the same molecule, the growth (LOX IMVI melanoma) was -35.6% (active) and 0.446% (active) and 1.46% (active) and the growth (SK-MEL-28 melanoma) was -36.8% (active) and 31.2% (inactive) and 16.9% (inactive).

`CC(C)C(=O)Nc1ccc([N+](=O)[O-])c(C(F)(F)F)c1` was tested, and the growth (DU-145 prostate) was 74% (inactive) and 113% (inactive), the growth (K-562 leukemia) was 57.1% (inactive) and 62.1% (inactive) and the growth (MALME-3M melanoma) was 83.3% (inactive) and 88% (inactive). The growth (MDA-MB-231 breast) was 84.7% (inactive) and 102% (inactive), the growth (RXF 393 renal) was 104% (inactive) and the growth (SF-268 CNS) was 88.6% (inactive) and 102% (inactive). The growth (SF-295 CNS) was 76.7% (inactive) and 92% (inactive), the growth (SF-539 CNS) was 96.9% (inactive) and 92.7% (inactive) and the growth (UACC-257 melanoma) was 108% (inactive) and 112% (inactive). The growth (M14 melanoma) was 98.9% (inactive) and 92.9% (inactive), the growth (HCT-15 colon) was 94% (inactive) and 100% (inactive) and the growth (HT29 colon) was 106% (inactive) and 115% (inactive). The growth (SNB-75 CNS) was 113% (inactive) and 92% (inactive), the growth (SNB-19 CNS) was 96.8% (inactive) and 102% (inactive) and the growth (U251 CNS) was 98.3% (inactive) and 96.7% (inactive). The growth (PC-3 prostate) was 69.5% (inactive) and 100% (inactive), the growth (SK-MEL-5 melanoma) was 85.2% (inactive) and 98.4% (inactive) and the growth (UACC-62 melanoma) was 74.9% (inactive) and 80% (inactive). For the same molecule, the growth (LOX IMVI melanoma) was 90% (inactive) and 93.2% (inactive) and the growth (SK-MEL-28 melanoma) was 102% (inactive) and 107% (inactive).

For `COc1ccc2nc(Cl)cc(C)c2c1`, the growth (DU-145 prostate) was 104% (inactive) and 101% (inactive), the growth (K-562 leukemia) was 104% (inactive) and 89.5% (inactive) and the growth (MALME-3M melanoma) was 97.5% (inactive) and 127% (inactive). For the same molecule, the growth (MDA-MB-231 breast) was 99.9% (inactive) and 102% (inactive), the growth (RXF 393 renal) was 91.6% (inactive) and 75.9% (inactive) and the growth (SF-268 CNS) was 101% (inactive) and 116% (inactive). The growth (SF-295 CNS) was 92.8% (inactive) and 87.6% (inactive), the growth (SF-539 CNS) was 96.5% (inactive) and 107% (inactive) and the growth (UACC-257 melanoma) was 100% (inactive) and 95.9% (inactive). For the same molecule, the growth (M14 melanoma) was 100% (inactive) and 109% (inactive), the growth (HCT-15 colon) was 99.2% (inactive) and 101% (inactive) and the growth (HT29 colon) was 101% (inactive) and 105% (inactive). The growth (SNB-75 CNS) was 99.2% (inactive) and 98.3% (inactive), the growth (SNB-19 CNS) was 98.1% (inactive) and 111% (inactive) and the growth (U251 CNS) was 98.9% (inactive) and 108% (inactive). The growth (PC-3 prostate) was 99.2% (inactive) and 82.3% (inactive), the growth (SK-MEL-5 melanoma) was 98.8% (inactive) and 120% (inactive) and the growth (UACC-62 melanoma) was 94.4% (inactive) and 95.2% (inactive). The growth (LOX IMVI melanoma) was 105% (inactive) and 113% (inactive) and the growth (SK-MEL-28 melanoma) was 104% (inactive) and 118% (inactive).

For `Fc1ccccc1Nc1n[nH]c(=S)s1`, the growth (DU-145 prostate) was 110% (inactive), the growth (K-562 leukemia) was 107% (inactive) and the growth (MALME-3M melanoma) was 127% (inactive). For the same molecule, the growth (MDA-MB-231 breast) was 109% (inactive), the growth (RXF 393 renal) was 116% (inactive) and the growth (SF-268 CNS) was 91.5% (inactive). The growth (SF-295 CNS) was 126% (inactive), the growth (SF-539 CNS) was 105% (inactive) and the growth (UACC-257 melanoma) was 103% (inactive). For the same molecule, the growth (M14 melanoma) was 109% (inactive), the growth (HCT-15 colon) was 98.3% (inactive) and the growth (HT29 colon) was 103% (inactive). The growth (SNB-75 CNS) was 101% (inactive), the growth (SNB-19 CNS) was 104% (inactive) and the growth (U251 CNS) was 101% (inactive). For the same molecule, the growth (PC-3 prostate) was 106% (inactive), the growth (SK-MEL-5 melanoma) was 101% (inactive) and the growth (UACC-62 melanoma) was 95.3% (inactive). For the same molecule, the growth (LOX IMVI melanoma) was 128% (inactive) and the growth (SK-MEL-28 melanoma) was 102% (inactive).

`O=C1OC2(c3ccccc31)c1ccc(O)c(O)c1Oc1c2ccc(O)c1O` was tested, and the growth (DU-145 prostate) was 116% (inactive) and 119% (inactive), the growth (K-562 leukemia) was 115% (inactive) and 92.6% (inactive) and the growth (MALME-3M melanoma) was 126% (inactive) and 114% (inactive). For the same molecule, the growth (MDA-MB-231 breast) was 110% (inactive) and 108% (inactive), the growth (RXF 393 renal) was 102% (inactive) and 120% (inactive) and the growth (SF-268 CNS) was 108% (inactive) and 114% (inactive). The growth (SF-295 CNS) was 110% (inactive) and 130% (inactive), the growth (SF-539 CNS) was 108% (inactive) and 125% (inactive) and the growth (UACC-257 melanoma) was 106% (inactive). The growth (M14 melanoma) was 113% (inactive), the growth (HCT-15 colon) was 94.5% (inactive) and 123% (inactive) and the growth (HT29 colon) was 102% (inactive) and 116% (inactive). For the same molecule, the growth (SNB-75 CNS) was 101% (inactive) and 88.3% (inactive), the growth (SNB-19 CNS) was 110% (inactive) and 108% (inactive) and the growth (U251 CNS) was 104% (inactive). For the same molecule, the growth (PC-3 prostate) was 81% (inactive) and 89.2% (inactive), the growth (SK-MEL-5 melanoma) was 106% (inactive) and 100% (inactive) and the growth (UACC-62 melanoma) was 108% (inactive) and 102% (inactive). The growth (LOX IMVI melanoma) was 90.7% (inactive) and 103% (inactive) and the growth (SK-MEL-28 melanoma) was 112% (inactive) and 117% (inactive).

`c1ccc2c(CC3=NCCN3)cccc2c1` was tested, and the growth (DU-145 prostate) was 123% (inactive) and 114% (inactive), the growth (K-562 leukemia) was 115% (inactive) and 107% (inactive) and the growth (MALME-3M melanoma) was 104% (inactive) and 113% (inactive). For the same molecule, the growth (MDA-MB-231 breast) was 105% (inactive) and 109% (inactive), the growth (RXF 393 renal) was 105% (inactive) and 102% (inactive) and the growth (SF-268 CNS) was 114% (inactive) and 109% (inactive). The growth (SF-295 CNS) was 94.3% (inactive) and 100% (inactive), the growth (SF-539 CNS) was 102% (inactive) and 95.8% (inactive) and the growth (UACC-257 melanoma) was 101% (inactive) and 97.1% (inactive). The growth (M14 melanoma) was 97.1% (inactive) and 99.3% (inactive), the growth (HCT-15 colon) was 104% (inactive) and 106% (inactive) and the growth (HT29 colon) was 103% (inactive) and 96.3% (inactive). The growth (SNB-75 CNS) was 92.9% (inactive) and 105% (inactive), the growth (SNB-19 CNS) was 107% (inactive) and 104% (inactive) and the growth (U251 CNS) was 94.6% (inactive) and 100% (inactive). For the same molecule, the growth (PC-3 prostate) was 103% (inactive) and 96.2% (inactive), the growth (SK-MEL-5 melanoma) was 92.7% (inactive) and 108% (inactive) and the growth (UACC-62 melanoma) was 108% (inactive) and 106% (inactive). For the same molecule, the growth (LOX IMVI melanoma) was 91.9% (inactive) and 99.4% (inactive) and the growth (SK-MEL-28 melanoma) was 109% (inactive) and 107% (inactive).

In the case of `CCN(CC)CCC(CNc1ccnc2cc(Cl)ccc12)c1ccc(OC)cc1` (stereo not given), the growth (DU-145 prostate) is reported as 84.7% (inactive) and 96.7% (inactive), the growth (K-562 leukemia) is reported as 6.83% (active) and 1.92% (active) and the growth (MALME-3M melanoma) is reported as -69.1% (active) and -65.7% (active). The growth (MDA-MB-231 breast) was 33.1% (inactive) and 44.1% (inactive), the growth (RXF 393 renal) was 33.6% (inactive) and 38.1% (inactive) and the growth (SF-268 CNS) was 75.9% (inactive) and 76.8% (inactive). For the same molecule, the growth (SF-295 CNS) was 46.5% (inactive) and 1.95% (active), the growth (SF-539 CNS) was -80.6% (active) and -66.8% (active) and the growth (UACC-257 melanoma) was -70% (active) and -74.4% (active). The growth (M14 melanoma) was -60.3% (active) and -78.3% (active), the growth (HCT-15 colon) was 42.6% (inactive) and 30.8% (inactive) and the growth (HT29 colon) was 26.4% (inactive) and 14% (inactive). The growth (SNB-75 CNS) was 68.6% (inactive) and 34.1% (inactive), the growth (SNB-19 CNS) was 98.5% (inactive) and 92.2% (inactive) and the growth (U251 CNS) was 58.5% (inactive) and 50.6% (inactive). For the same molecule, the growth (PC-3 prostate) was 66.5% (inactive) and 62.2% (inactive), the growth (SK-MEL-5 melanoma) was 38.3% (inactive) and 30.4% (inactive) and the growth (UACC-62 melanoma) was 45.3% (inactive) and 51.9% (inactive). For the same molecule, the growth (LOX IMVI melanoma) was 40.2% (inactive) and 32.1% (inactive) and the growth (SK-MEL-28 melanoma) was -78.4% (active) and -54.7% (active).
